Measurements as given in the supplement of paper PMC8728848.
This excerpt belongs to a sample that is enriched for the strongest signals.

Key:
Assay in all cases: glycan array binding signal (z-score within array); higher = stronger binding
Details in all cases: glycan notation: IUPAC condensed, linker removed; mutation: R343K
Fuc(a1-2)Gal = target: Fuc(a1-2)Gal
Summary of the method: (§1)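 Glycan array binding is given as a within-array Z-score, which can be read as non-binding when negative. The arrays, 3228 of them, came from the Consortium for Functional Glycomics database and were retained only where the protein sequence was available. Z-scores were averaged across arrays of the same protein sequence at different concentrations or buffers and across linkers.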

[1] = target: Fuc(a1-2)Gal(b1-4)GlcNAc(b1-3)Gal(b1-4)GlcNAc(b1-3)Gal(b1-4)GlcNAc
Summary of the method: as §1

[2] = target: Fuc(a1-2)[GalNAc(b1-3)]Gal
Summary of the method: as §1

[3] = target: Fuc(a1-3)[Gal(b1-4)]GlcNAc(b1-2)Man(a1-6)[Gal(b1-4)GlcNAc(b1-2)Man(a1-3)]Man(b1-4)GlcNAc(b1-4)GlcNAc
Summary of the method: as §1

[4] = target: Fuc(a1-3)[Gal(b1-4)]GlcNAc(b1-4)Gal(b1-4)[Fuc(a1-3)]GlcNAc
Summary of the method: as §1

[5] = target: Gal(b1-3)GalNAc(b1-3)Gal(a1-4)Gal(b1-4)Glc
Summary of the method: as §1

[6] = target: Gal(b1-4)GalNAc(a1-3)[Fuc(a1-2)]Gal(b1-4)GlcNAc
Summary of the method: as §1

[7] = target: Gal(b1-4)GlcNAc(a1-6)Gal(b1-4)GlcNAc
Summary of the method: as §1

[8] = target: Gal(b1-4)GlcNAc(b1-6)GalNAc
Summary of the method: as §1

Gal3S(b1-3)GlcNAc = target: Gal3S(b1-3)GlcNAc
Summary of the method: as §1

[9] = target: Gal3S(b1-3)[Fuc(a1-4)]GlcNAc
Summary of the method: as §1

Glc(b1-4)Glc = target: Glc(b1-4)Glc
Summary of the method: as §1

GlcA(b1-6)Gal = target: GlcA(b1-6)Gal
Summary of the method: as §1

[10] = target: GlcNAc(b1-2)Gal(b1-3)GalNAc
Summary of the method: as §1

[11] = target: Man(a1-2)Man(a1-3)[Man(a1-2)Man(a1-6)]Man
Summary of the method: as §1

[12] = target: Man(a1-2)Man(a1-3)[Man(a1-2)Man(a1-6)]Man(a1-6)[Man(a1-2)Man(a1-2)Man(a1-3)]Man
Summary of the method: as §1

[13] = target: Man(a1-2)Man(a1-3)[Man(a1-6)]Man(a1-6)[Man(a1-2)Man(a1-3)]Man(b1-4)GlcNAc(b1-4)GlcNAc
Summary of the method: as §1

[14] = target: Man(a1-3)[Man(a1-6)]Man(a1-6)[Man(a1-2)Man(a1-3)]Man(b1-4)GlcNAc(b1-4)GlcNAc
Summary of the method: as §1

[15] = target: Man(a1-3)[Man(a1-6)]Man(a1-6)[Man(a1-3)]Man
Summary of the method: as §1

[16] = target: Neu5Ac(a2-3)Gal(b1-3)GalNAc(b1-3)Gal(a1-4)Gal(b1-4)Glc
Summary of the method: as §1

[17] = target: Neu5Ac(a2-3)Gal(b1-3)GalNAc6S
Summary of the method: as §1

[18] = target: Neu5Ac(a2-3)Gal(b1-3)GlcNAc
Summary of the method: as §1

[19] = target: Neu5Ac(a2-3)Gal(b1-4)GlcNAc(b1-3)Gal(b1-4)GlcNAc(b1-3)Gal(b1-4)GlcNAc
Summary of the method: as §1

[20] = target: Neu5Ac(a2-6)GalNAc(b1-4)GlcNAc
Summary of the method: as §1

[21] = target: Neu5Ac9Ac(a2-6)Gal(b1-4)GlcNAc
Summary of the method: as §1

[22] = target: Neu5Gc(a2-6)Gal(b1-4)GlcNAc
Summary of the method: as §1

B1: Surfactant Protein D (Human); Neck + Carbohydrate Recognition Domain (NCRD) (Homo sapiens) (protein)
chain: MLLFLLSALVLLTQPLGYLEAEMKTYSHRTMPSACTLVMCSSVESGLPGRDRDGREGPRGEKGDPGLPGAAGQAGMPGQAGPVGPKGDNGSVGEPGPKGDTGPSGPPGPPGVPGPAGREGALGKQGNIGPQGKPGPKGEAGPKGEVGAPGMQGSAGARGLAGPKGERGVPGERGVPGNTGAAGSAGAMGPQGSPGARGPPGLKGDKGIPGDKGAKGESGLPDVASLRQQVEALQGQVQHLQAAFSQYKKVELFPNGQSVGEKIFKTAQFVKPFTEAQLLCTQAGGQLASPRSAAENAALQQLVVAKNEAAFLSMTDSKTEGKFTYPTGESLVYSNWAPGEPNDDGGSEDCVEIFTNGKWNDKACGEKRLVVCEF
glycan array binding signal (z-score) (Fuc(a1-2)Gal): -0.147
glycan array binding signal (z-score) [1]: -0.143
glycan array binding signal (z-score) [2]: -0.145
glycan array binding signal (z-score) [3]: -0.147
glycan array binding signal (z-score) [4]: -0.157
glycan array binding signal (z-score) [5]: -0.147
glycan array binding signal (z-score) [6]: -0.145
glycan array binding signal (z-score) [7]: -0.153
glycan array binding signal (z-score) [8]: -0.151
glycan array binding signal (z-score) (Gal3S(b1-3)GlcNAc): -0.155
glycan array binding signal (z-score) [9]: -0.153
glycan array binding signal (z-score) (Glc(b1-4)Glc): -0.153
glycan array binding signal (z-score) (GlcA(b1-6)Gal): -0.146
glycan array binding signal (z-score) [10]: -0.159
glycan array binding signal (z-score) [11]: 5.42
glycan array binding signal (z-score) [12]: 10.9
glycan array binding signal (z-score) [13]: 5.1
glycan array binding signal (z-score) [14]: 7.96
glycan array binding signal (z-score) [15]: 5.92
glycan array binding signal (z-score) [16]: -0.155
glycan array binding signal (z-score) [17]: -0.156
glycan array binding signal (z-score) [18]: -0.142
glycan array binding signal (z-score) [19]: -0.143
glycan array binding signal (z-score) [20]: -0.155
glycan array binding signal (z-score) [21]: -0.15
glycan array binding signal (z-score) [22]: -0.155
